Test results published in PubChem BioAssay (NCI).
About 83,000 compounds went through this panel and 20% of them were active in at least one assay; those are over-represented in the sample as a whole.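 Note: values are percent growth. 100 is the growth of untreated cells, values between 100 and 0 indicate rising inhibition; between -100 and 0 indicates cell death.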 Values without a mark were called inactive. Activity calls are given as the source filed them. The calls were made as follows: active = growth percent below 10; inactive = the rest.

Tested on: HL-60(TB) leukemia
Assay: NCI-60 one-dose screen, 48 h (100 = growth as untreated, 0 = no growth, -100 = all killed)
Settings: 10 µM unless noted

Structure (SMILES) | growth
O=C(/C=C/c1cccc(Br)c1)c1cccc(OCCCCOc2cccc(C(=O)/C=C/c3cccc(Br)c3)c2)c1 | 95.3%
C=C=COc1cccc(/C(N)=N/C(N)=N/c2nc3ccccc3s2)c1 | 97.8%
COc1ccc(C(C)=C(c2ccc(OCCN(C)C)cc2)c2ccc(OCCN(C)C)cc2)cc1 | -63.3% (active)
CS(=O)c1nccc(-c2c(-c3ccc(F)c(OCc4ccccc4)c3)nc3sccn23)n1 (stereo not drawn) | -6.35% (active)
CC1=NC2=NN3C(=NN2C(c2ccccc2)=C1)N=NC(c1ccc(Br)cc1)=C3c1ccc(Br)cc1 | 115%
COc1cc2cc(Oc3ccc(NC(=O)Nc4cccc(C(F)(F)F)c4)cc3)c(C)nc2cc1OCCN(C)C | 133%
C=CCn1c(SCC(=O)c2ccc(Br)cc2)nnc1-c1c[nH]c2ccccc12 | 92.3%
NC(=O)c1c(NC(=O)c2ccc(F)cc2F)sc2c1CCC(=O)C2 | 34.1%
CCOC(=O)c1c(NC(=O)c2ccc(C(C)(C)C)cc2)sc2cc(OCCN3CCCCC3)ccc12 | 27.1%
NS(=O)(=O)c1ccc(Nc2nc(N/N=C/c3ccc(F)cc3)nc(Nc3ccccc3)n2)cc1 | 60.4%
C#Cc1nc(C2=C(C)C(O)CC2)cs1 (stereo not drawn) | 94.2%
CCn1c2ccc(/C=N/OCCCN(C)C)cc2c2cc(/C=N/OCCCN(C)C)ccc21 | -36.9% (active)
COc1ccc2c(c1)c(-c1nn3cc(-c4ccncc4)nc3s1)cn2C | -25.5% (active)
COc1ccc(/C=N/NC(=O)c2cn(C3CC3)c3c(OC)c(N4CC5CCCNC5C4)c(F)cc3c2=O)cc1 (stereo not drawn) | 80.6%
O=C(CSc1nc2sc3c(c2c(=O)n1-c1ccc(Cl)cc1)CCCC3)N/N=C/c1ccc(F)cc1 | 97.9%
COc1ccc([C@H]2[C@H](O)C(=O)N2c2cc(OC)c(OC)c(OC)c2)cc1F | -13% (active)
CC1=C(SCC(=O)OCCCCCC(C)C)C(=O)c2ccccc2C1=O | 86.8%
O=c1[nH][nH]c(-c2ccc(F)cc2)c1-c1nc2ccccc2s1 | 103%
Cc1ccc(S(=O)(=O)NCCNc2nc(Nc3ccc(N4CCN(C)CC4)cc3)nc3ccsc23)cc1 | 86.4%
COc1ccc(N2CCN(C3=C(Cl)C(=O)C(C)=C(C)C3=O)CC2)cc1 | 80.3%
CN1CCN(Cc2ccc(NC(=O)c3cncc(C#Cc4cnc5ccc(O[C@H]6CCOC6)nn45)c3)cc2C(F)(F)F)CC1 | -41.2% (active)
CCCNNC(=O)c1ccc(-c2ccc(NC(=O)CCCCCCC(=O)N[C@H](C(=O)N3C[C@H](O)C[C@H]3C(=O)N[C@@H](C)c3ccc(-c4scnc4C)cc3)C(C)(C)C)cc2)cc1 | 18.1%
Cn1cc(-c2nnc(N)nc2-c2c[nH]c3ccc(F)cc23)c2cc(Br)ccc21 | -20.7% (active)
C#C[C@]1(O)CC[C@H]2[C@@H]3CC=C4c5sc(-c6cccc(O)c6)nc5CC[C@]4(C)[C@H]3CC[C@@]21C | -30.7% (active)
CCCC(=O)NC(c1cccnc1)c1ccc2c(C)ccnc2c1O (stereo not drawn) | 6.67% (active)

Structure (SMILES) | growth
O=C(Nc1ccc2c(ccn2Cc2ccccn2)c1)c1ccnnc1 | 145%
Cn1cc(-c2cc(N)n3nc(-c4cn(C)c5ccc(Cl)cc45)cc3n2)c2cc(Cl)ccc21 | 31.5%
COc1cc2c(cc1OC)C(Sc1ccc(F)cc1)c1c(nc(N)c(C#N)c1N)O2 (stereo not drawn) | -14.2% (active)
COc1ccc(NCc2cn(-c3ccc(C(=O)O)cc3)nc2-c2cc(C(F)(F)F)cc(C(F)(F)F)c2)cc1 | 90.6%
CC[C@@](C)(NC(=O)C(C)(C)NC(=O)[C@@H](NC(=O)[C@@H]1CCCN1C(=O)C(C)(C)NC(=O)[C@H](CC(C)C)NC(=O)CNC(=O)C(C)(C)NC(=O)[C@@H](NC(=O)C(C)(C)NC(=O)[C@H](CCC(N)=O)NC(=O)[C@H](C)NC(=O)C(C)(C)NC(=O)[C@H](C)NC(=O)C(C)(C)NC(=O)[C@H](C)NC(=O)C(C)(C)NC(C)=O)C(C)C)C(C)C)C(=O)N[C@@H](CCC(N)=O)C(=O)N[C@@H](CCC(N)=O)C(=O)N[C@H](CO)CC1CCCCC1 | -35.2% [5 µM] (active)
O=C(NNc1nc2cc(F)c(F)cc2n2c(CN3CC4CNCC4C3)ccc12)c1ncccn1 (stereo not drawn) | -30.7% (active)
NC(=S)N/N=C(/C=C/c1cn(-c2ccccc2)nc1-c1ccc(Cl)cc1)c1cc2ccccc2oc1=O | 43.9%
CCOc1ccc2nc(NC(=O)c3ccc(C(F)(F)F)cc3)sc2c1 | 93.9%
O=S(=O)(Nc1ccc2c(c1)OCO2)c1ccc(-c2cnc(C3CC3)o2)cc1 | 3.52% (active)
CS(=O)(=O)c1nccc(-c2c(-c3ccc(F)c(OCc4ccccc4)c3)nc3sccn23)n1 | 5.59% (active)
C/C(=C(\c1ccc(O)cc1)c1ccc(OCCN2CCCCCC2)cc1)c1ccc(Cl)cc1 | -49.2% (active)
C#C[C@]1(O)CC[C@H]2[C@@H]3CC=C4c5sc(Nc6ccc(OC)nc6)nc5CC[C@]4(C)[C@H]3CC[C@@]21C | 10.1%
O=C1[C@H]2Cc3c([nH]c4ccccc34)[C@@H](c3ccc(Cl)cc3)N2C(=O)CN1C1CCN(Cc2ccccc2)CC1 | 12.9%
COc1ccc(N2CCN(C3=C(Cl)C(=O)c4ncccc4C3=O)CC2)cc1 | -4.99% (active)
O=C(Nc1cc(F)cc2cccnc12)c1cnc(N2CCOCC2)cn1 | 36.9%
O=C(NNc1nc2cc(F)ccc2n2c(CN3CC4(COC4)C3)ccc12)c1cnccn1 | -30.1% (active)
COC(=O)/C=C/c1c(C2(C)NC(=O)c3ccccc3N2)c(=O)oc2ccc(Cl)cc12 (stereo not drawn) | 109%
CC(=O)N(C)C1CCc2c(sc(NC(=O)c3ccc(C(C)(C)C)cc3)c2C(N)=O)C1 (stereo not drawn) | 40.4%
Cc1ccccc1N1CCN(C2=C(Cl)C(=O)c3ncccc3C2=O)CC1 | 4.21% (active)
CNC(=O)c1cc(Oc2ccc3nc(NC(=O)c4ccc(CN5CCCN(C)CC5)c(C(F)(F)F)c4)sc3c2)ccn1 | -65.2% (active)
COC(=O)C[Se]C(=O)Cc1c(C)n(C(=O)c2ccc(Cl)cc2)c2ccc(OC)cc12 | -20.9% (active)
Cc1ccc2c(n1)C(=O)C(Cl)=C(Nc1cc(C(F)(F)F)cc(C(F)(F)F)c1)C2=O | 40.7%
CCc1cccc(NC(=O)CNc2cc(S(=O)(=O)N(C)C)cc(C)c2C)c1 | 128%
COc1cccc2c1C=CC1(O2)Oc2cccc(OC)c2C=C1C (stereo not drawn) | 0.839% (active)
NNC(=O)c1sc2nc(-c3cnccn3)cc(-c3cccs3)c2c1N | 105%

Structure (SMILES) | growth
CN(C)CCn1c2ccc(N)cc2c2nc3ccccc3nc21 | 12%
COc1c(N2CC3CCCNC3C2)c(F)cc2c(=O)c(C(=O)N/N=C/c3ccc(N(C)C)cc3)cn(C3CC3)c12 (stereo not drawn) | 78.5%
Cc1ccc(NC(=O)/C=C/c2ccc(OCCCOc3ccc4c(C)cc(=O)oc4c3)cc2)cc1 | 98.5%
CN1CCN(Cc2ccc(NC(=O)c3cncc(C#Cc4cnn5cccnc45)c3)cc2C(F)(F)F)CC1 | -19% (active)
Nc1c(C(=O)c2ccccc2)sc2nc(-c3cnccn3)cc(-c3cccs3)c12 | 108%
CN1CCN(c2ccc(Nc3nc(NCCNS(=O)(=O)c4ccccc4)c4sccc4n3)cc2)CC1 | 103%
NC(N)=NS(=O)(=O)c1ccc(N=NC2C(=O)NN(c3ccccc3)C2=O)cc1 (stereo not drawn) | 107%
O=C(Nc1cc(Cl)cc(Cl)c1)Nc1nc2ccc([N+](=O)[O-])cc2s1 | -50.1% (active)
O=C(Nc1ccccc1)Nc1nc2ccc([N+](=O)[O-])cc2s1 | -35.9% (active)
COc1cc(C(=O)c2cc(C(C)=O)c3cccc(C)n23)cc(OC)c1OC | 10.7%
O=C1/C(=C/C=C/c2ccco2)SC(=S)N1c1ccccc1 | 51.8%
CCOC(=O)c1ccc(NC2=C(Cl)C(=O)c3nc(C)ccc3C2=O)cc1 | 47.5%
CNC(=O)c1cc(N2CCc3cc(NC(=O)Nc4ccc(N5CCN(C)CC5)c(C(F)(F)F)c4)ccc32)ccn1 | 79%
C[C@H]1c2[nH]c3ccccc3c2C[C@H]2C(=O)N(CCCCCCC(=O)NO)CC(=O)N21 | 108%
CCN1C(=O)N(CC)C2SC(N/N=C/c3ccccc3)=NC21 (stereo not drawn) | 4% (active)
NC(=O)n1c(=O)n(-c2cccc(C(F)(F)F)c2)c(=O)c2cc(-c3ccc(F)cc3F)ccc21 | -49.4% (active)
CN(C)CCCOc1c2ccccc2nc2c1oc1ccc(Cl)cc12 | 9.14% (active)
NS(=O)(=O)Oc1ccc2nc(Nc3ccc(F)c(F)c3)ccc2c1 | 71.3%
O=C(CCCCCCN1CC(=O)N2[C@@H](c3cccc(Cl)c3)c3[nH]c4ccccc4c3C[C@H]2C1=O)NO | 8.21% (active)
COc1cc(-c2nc3ccc(-c4nnc(SCC(=O)Nc5ccc(C(=O)/C=C/c6ccc(Cl)cc6)cc5)o4)cc3[nH]2)cc(OC)c1OC | 92.5%
C[C@H]1[C@H](C)CC[C@]2(COC(=O)c3cccnc3)CC[C@]3(C)C(=CC[C@@H]4[C@@]5(C)CCCNC(C)(C)[C@@H]5CC[C@]43C)[C@H]12 | 23.9%
C=C(C)[C@@H]1CC[C@]2(C(=O)O)CC[C@]3(C)[C@H](CC[C@@H]4[C@@]5(C)C/C(=C/c6ccccn6)C(=O)C(C)(C)[C@@H]5CC[C@]43C)[C@@H]12 | 15.3%
NC(N)=Nc1ccc(Oc2cccc(NC(N)=Nc3ccc(Cl)c(C(F)(F)F)c3)c2)cc1 | 27.8%
